# Screening results deposited in PubChem by Sanford-Burnham Center for Chemical Genomics.
# Hits are enriched below; roughly 4% of the tested compounds scored in any of these assays.
# CF NFkB block = inhibitors of cystic fibrosis induced NF-kB. KKLEB NF-kB-GFP reporter, PAF-induced, GFP fluorescence overnight. inhibition, % at 5 µM. actives 0.86% (n = 360,000). AID 588850;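 active = at least 50% inhibition at 5 µM, scaled per plate between neutral and stimulator controls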;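 also: PAF is a Pseudomonas aeruginosa culture filtrate used as stimulus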
# KKLEB tox = counter-screen for CF NF-kB inhibitors: cytotoxicity. KKLEB CF airway cells viability, ATPlite luminescence, overnight; hits give low values; cells stimulated with P. aeruginosa culture filtrate. activity change (cytotoxicity), % at 5 µM. actives 0.36% (n = 360,000);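 active = corrected activity change at or below -50% at 5 µM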
# HIF-2a block = HIF-2a inhibition; inhibition, % at 18.8 µM; actives 0.72% (n = 360,000); 786-0 RCC cells HIF-2a reporter, luciferase luminescence, overnight;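 active = inhibition of the luminescence signal of 40% or more relative to plate controls, in a single-dose primary screen at 18.75 µM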
# TWEAK-Fn14 inh = inhibitors of TWEAK-Fn14 interaction signaling; TWEAK-stimulated Fn14 reporter cells, luciferase luminescence, 8 h; inhibition, % at 10 µM; actives 2% (n = 360,000); in the data active = inhibition above about 50%
# TROY NFkB inh = TROY signaling inhibition. Q293 LMP1-TROYcd NF-kB luciferase reporter, 4 h. inhibition, % at 10 µM. actives 0.98% (n = 360,000). AID 1347056;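 active = compounds whose plate-normalised and pattern-corrected inhibition of the luciferase reporter signal at the single screening dose is 50% or more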
# Peg3 prom inh = Peg3 promoter activity inhibition. HeLa PEG-Prom luciferase reporter, luminescence, overnight. inhibition, % at 20 µM. actives 1.7% (n = 360,000). AID 588405;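 active = inhibition of at least 50% at 20 µM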
# Hits are given with their value; – = inactive; · = no result shown.
SMILES,CF NFkB block,KKLEB tox,HIF-2a block,TWEAK-Fn14 inh,TROY NFkB inh,Peg3 prom inh
Cc1ccc(N2CCN(C(=O)C3CCCN(c4ncnc5c4nc4n5CCCCC4)C3)CC2)c(C)c1 (configuration not stated),–,–,–,–,60,–
O=c1cc(-c2ccc(O)c(O)c2)oc2ccc3ccccc3c12,–,–,–,92,78,–
Cc1cc(NC(=O)C2CCCN2C(=O)Nc2cccc(Cl)c2)ccc1-n1cnnn1 (configuration not stated),–,–,–,55,–,–
Cn1c(SCC(=O)NC2CC2)nnc1C1CC1,–,–,–,–,–,–
O=C(NCc1cccs1)C1CCN(S(=O)(=O)c2cccc3nsnc23)CC1,–,–,–,–,–,–
CC(C)Oc1cccc(C(=O)NC(=S)Nc2ccccc2)c1,–,–,–,59,67,–
C[C@]12c3[nH]c4ccc(Cl)cc4c3CCN1C(=O)[C@@H](CC(=O)NCC13CC4CC(CC(C4)C1)C3)C[C@@H]2C(=O)N1CCCCC1,–,–,–,61,–,56
COc1ccc2nc(C)cc(SCC(=O)N/N=C/c3cccc4ccccc34)c2c1,–,–,–,–,–,60
O=C(O)c1ccc(NC(=S)NC(=O)c2ccc3ccccc3c2)cc1,–,–,–,–,–,–
Cc1ccc(-c2nc(N=Nc3ccc(O)cc3)n[nH]2)cc1,–,–,–,–,–,67.8
COC(=O)/C(=C\c1ccc(O)cc1)c1nc2ccccc2[nH]1,–,–,–,–,–,–
Nc1nc2ccccc2n1C(=O)c1ccc(F)cc1,–,–,–,61.0,–,–
c1ccc(-c2nnsc2-c2ncc[nH]2)cc1,–,–,–,–,–,–
COC(=O)c1ccccc1NC(=O)c1ccccc1OC,–,–,–,–,–,–
COc1cccc(CNC(=O)CCc2nnc3ccc(NCCCN4CCCC4=O)nn23)c1,–,–,–,–,–,–
CC(=O)Nc1ccc(NC(=O)Cc2ccc(-c3ccccc3)cc2)cc1,–,–,–,–,–,–
Cc1ccc(NC(=O)c2cccs2)cc1S(=O)(=O)Nc1cccc(Cl)c1,–,–,–,60.0,–,–
COCc1cc(C)nc(OCC(=O)N/N=C/c2ccco2)c1C#N,–,–,–,–,–,–
CC(O)(c1ccc(F)c(F)c1)c1nc(-c2cccc(C(F)(F)F)c2)cs1 (configuration not stated),–,–,–,–,–,–
COc1ccc(COc2ccc3c(C)cc(=O)oc3c2)cc1,–,–,–,–,–,–
CC(C)Cn1c(-c2cccc(S(=O)(=O)N3CCOCC3)c2)n[nH]c1=S,–,–,–,–,–,–
O=C(O)c1csc(-c2cccc(Cl)c2)n1,–,–,–,–,–,–
Cc1nc2cc(N3CCCCC3)c(NC(=O)c3ccncc3)cc2c(=O)n1Cc1ccccc1,–,–,–,–,–,86
COc1ccc(-c2[nH]c(-c3ccc(C(=O)O)cc3)nc2-c2ccccc2)cc1,–,–,–,–,–,–
COc1cc(OC)c2c(-c3cccc(-c4ccc(OC)c(OC)c4)c3)cc(=O)oc2c1,–,–,–,96.8,–,–
SMILES,CF NFkB block,KKLEB tox,HIF-2a block,TWEAK-Fn14 inh,TROY NFkB inh,Peg3 prom inh
Cc1ccc(S(=O)(=O)N2CCOc3ccccc32)c(C)c1NS(C)(=O)=O,–,–,–,95,–,–
COc1cccc(-c2nn(C)c3sc(C(=O)N4CCOCC4)cc23)c1,–,–,–,–,–,–
O=C1CC(=O)N(Cc2ccco2)C(=O)N1,–,–,–,–,–,–
N#Cc1c(NC(=O)c2ccccc2Cl)n(Cc2ccccc2)c2nc3ccccc3nc12,–,–,–,86,65,–
CC(=O)N1CCC(C(=O)Nc2ccccc2)(N(Cc2ccccc2)C(=O)c2cccnc2)CC1,–,–,–,–,51,–
COc1cc(CNCc2ccc(OC)c(OC)c2OC)cc(OC)c1,–,–,–,–,–,71
COc1ccc(CC(=O)NCCc2ccc(OC)c(OC)c2)cc1,–,–,–,–,–,52
Cc1sc2nc3c4ccccc4c(NCc4ccco4)nn3c(=O)c2c1C,–,–,–,64,–,–
O=C1C(Cl)=C(NCCCN2CCOCC2)C(=O)c2ccccc21,–,–,48.7,–,–,–
COc1ccc2c(-c3ccc(OCCN4CCOCC4)cc3)c(-c3ccccc3OC)sc2c1,–,–,–,–,–,–
Cc1ccc(NC(=O)Cc2ccc(Cl)c(Cl)c2)cc1S(=O)(=O)N(C)C,–,–,–,–,–,–
COc1ccc(-c2csc(/C(C#N)=C/Nc3cc4oc5ccccc5c4cc3OC)n2)cc1,–,–,–,–,–,–
C[C@@H]1COC(=O)[C@H](Cc2ccc(F)cc2)C/C=C\C[C@@H](CC(=O)N[C@H](CO)Cc2ccccc2)C(=O)N1,–,–,–,–,–,–
ON=C1c2cc(OCCN3CCCCC3)ccc2-c2ccc(OCCN3CCCCC3)cc21,–,–,–,–,–,111
Cc1ccc(C=Nc2ccccc2C#N)s1,–,–,–,–,–,–
CCN(CC)CCN1C(=O)c2cccc3cc(N)cc(c23)C1=O,–,–,–,–,–,51
Cn1c(Oc2ccc(F)cc2)c(C=O)c2ccccc21,–,–,–,–,–,–
CCOC(=O)/C=C/C(=O)Nc1ccc(S(=O)(=O)Nc2c(C)cc(C)cc2C)cc1,–,–,–,–,50,–
C/C(=N\N1CCN(c2ccc(Cl)cc2)CC1)c1cccs1,–,–,–,–,–,–
Oc1c(C(Nc2cccc(C(F)(F)F)c2)c2cccnc2)ccc2cccnc12 (configuration not stated),–,–,–,–,–,–
O=C(c1ccco1)N(CCC(c1ccccc1)c1ccco1)Cc1ccc(F)cc1 (configuration not stated),–,–,–,–,–,–
CCN1CC=C2C(C#N)=C(N)C(C#N)(C#N)C(CCc3ccccc3)C2C1 (configuration not stated),–,–,–,–,–,–
COc1cc(/C=N/NC(=O)COc2cc(C)cc(C)c2)ccc1OS(=O)(=O)c1ccc(C)cc1,–,–,–,62,–,–
COc1ccc(NS(=O)(=O)c2csc(C(=O)N3CCCC3)c2)c(OC)c1,–,–,–,–,–,–
Cc1c(C(=O)Nc2cccc(Cl)c2)oc2ccc(S(=O)(=O)N3CCC4(CC3)OCCO4)cc12,–,–,–,62.4,–,57.9
SMILES,CF NFkB block,KKLEB tox,HIF-2a block,TWEAK-Fn14 inh,TROY NFkB inh,Peg3 prom inh
CN(c1cccc(NC(=O)CN(c2ccc(C34CC5CC(CC(C5)C3)C4)cc2)S(C)(=O)=O)c1)S(C)(=O)=O,–,–,–,60.7,–,–
COc1ccc(C(=O)C(CCC(CNC(C)(C)C)C(=O)c2ccc(OC)cc2)CNC(C)(C)C)cc1 (configuration not stated),–,–,45,–,–,105
CCOc1cc(C(=O)NCC(C)(C)CNC(=O)c2cc(OCC)c(OCC)c(OCC)c2)cc(OCC)c1OCC,–,–,–,–,–,–
Fc1ccccc1/C=C/c1ccc2ccccc2n1,–,–,–,89,59,–
CC(=O)Oc1ccccc1N(C(C)=O)S(=O)(=O)c1ccc2ccccc2c1,–,–,–,–,–,–
Cc1ccc(S(=O)(=O)Nc2ccc(N=Nc3ccc(O)cc3)cc2)cc1,–,–,–,–,–,–
CC(=O)N/C(=N\c1nc(C)cc(C)n1)Nc1ccc2ccccc2c1,–,–,–,74,77,–
COc1cccc(-c2cnc(C(O)c3cccc(F)c3)[nH]2)c1 (configuration not stated),–,–,–,–,52,–
O=C(Nc1ccc(N2CCN(C(=O)c3ccccc3)CC2)c(Cl)c1)c1ccco1,–,–,–,–,–,–
